From PubChem BioAssay AID463173 (ICCB-Longwood Screening Facility, Harvard Medical School, 2010) come the findings set out here.

About 1,700 (3.3%) of roughly 52,000 compounds were called active. Rule as the data show it: active = survival mostly below about 52% (no sharp cut-off); inactive = mostly above about 56%. What follows is part of a selection rich in actives, with near analogues and random picks from the rest.

The assay concerns Wild type. In words: S. aureus survival, RN4220 and DeltatarO strains – OD600, teichoic acid synthesis inhibitors, primary screen (AID 463173). The settings on record: S. aureus RN4220 wild type/DeltatarO growth, OD600, 18 h, stronger effect = lower value, screened at 18.75 µg/mL (by protocol).
`CCC(=O)N1CCc2cc(S(=O)(=O)N(C)c3cccc(C)c3)ccc21`: the survival was 86% (inactive).

As for `O=C(Cn1ccc2cc(S(=O)(=O)N3CCCCCC3)ccc21)NCc1ccccc1Cl`, the survival was 73% (inactive).

As to `CCc1cccc(-n2nnc(-c3nsc(NC(=O)c4cccs4)n3)c2C)c1`, the survival is -6% (active).

For `O=C(NCCc1ccc(Cl)cc1)c1ccc(CS(=O)Cc2ccccc2Cl)o1` (centres undefined), the survival is 62% (inactive).

`Cc1ccc(NC(=O)/C=C/c2ccccc2Cl)cc1Cl`: the survival is 97% (inactive).

Turning to `CCOC(=O)c1cccnc1SCC(=O)N(CC)c1cccc(C)c1`, the survival is 70% (inactive).

For the compound `CCOC(=O)c1cc(-c2ccccc2)n(CCC(=O)NCCc2ccccc2)c1C`, the survival was -2% (active).

Take `COc1ccc(CCNc2nc3c(-c4cccc(C(F)(F)F)c4)nnn3c3ccccc23)cc1OC`: the survival is 83% (inactive).

For the compound `CCc1cccc(NC(c2nnc(-c3ccccc3)o2)c2ccc(F)cc2Cl)c1` (centres undefined), the survival is 70% (inactive).

With `CCOC(=O)C1CCCN(C(=O)c2ccc(-n3ccc4ccccc43)s2)C1` (centres undefined), the survival is -3% (active).

As for `CCOCN(C(=O)Cn1c(COC)nc2ccccc21)c1c(C)cccc1CC`, the survival was 111% (inactive).

Regarding `CCN(CC)S(=O)(=O)c1ccc2c(c1)N(CC(=O)Nc1c(C)cccc1C)C(=O)C1CCCN21` (centres undefined), the survival was 73% (inactive).

In the case of `CC(C)CN(CC(C)C)c1nc(-c2ccc(Cl)cc2)nc2ccccc12`, the survival is -1% (active).

As to `COC(=O)c1sccc1S(=O)(=O)N(CC(=O)NCc1ccc(F)cc1)c1ccc(C)c(C)c1`, the survival was 76% (inactive).

Regarding `COc1cc(C2Nc3ccccc3-c3cc(C)nn32)ccc1O` (centres undefined), the survival was 139% (inactive).

As for `Cc1cc(C)cc(NC(=O)Cc2c(C(=O)O)c(C)cn2C)c1`, the survival was 47% (inactive).

As to `CCOc1ccccc1CNS(=O)(=O)c1cnc(N)nc1`, the survival was 55% (inactive).

For the compound `COc1ccc(C(=O)N(CC(=O)NC2CCCC2)C2CCCCC2)cc1OC`, the survival is 106% (inactive).

As for `CC(C)(C)OC(=O)N1CCC(c2c(C(=O)NCc3cccs3)cnn2-c2cccc(F)c2)CC1`, the survival is -6% (active).

For `Cc1cccn2c(=O)c(/C=C(\C#N)c3nc4ccccc4s3)c(Oc3ccc(Br)cc3)nc12`, the survival was 129% (inactive).

Take `Cc1ccc(CCNC(=O)c2oc(=O)c3ccccc3c2-c2ccc(C)cc2)cc1`: the survival is 17% (inactive).

Regarding `COc1ccccc1CNC(=O)CCC1N=C2c3ccccc3N=C(SCc3cccc(Cl)c3)N2C1=O` (centres undefined), the survival was 82% (inactive).

For the compound `CCc1nc2c(cnn2-c2ccccc2)c(=O)n1-c1ccc(Br)cc1`, the survival is 108% (inactive).

`Cc1ccc(NC(=O)CC(C)S(=O)(=O)c2ccc3c(c2)NC(=O)CO3)c(Cl)c1` (centres undefined): the survival was 87% (inactive).

For `O=C(NC1CCCCC1)c1ccco1`, the survival was 102% (inactive).

As for `CC(C)n1nnnc1SCC(=O)OC1CCCCC1`, the survival is 127% (inactive).

For the compound `O=C(NCCc1ccc(Cl)cc1)c1ccc2c(c1)N(Cc1ccc(F)cc1)C(=O)CS2`, the survival is 10% (active).

On to `COc1ccc(NC(=O)c2oc3ccccc3c2NC(=O)c2cc(C)cc(C)c2)c(OC)c1`, for which the survival was 79% (inactive).

With `Cc1cccc(C)c1NCc1nnc(SCC(N)=O)n1-c1ccccc1`, the survival was 110% (inactive).

As to `COC(=O)CCc1sc(Nc2ccc(OC)cc2)nc1-c1ccc(OC)cc1`, the survival was 77% (inactive).

For `COc1ccc(OCCCn2c(C3CC(=O)N(c4ccc(F)cc4)C3)nc3ccccc32)cc1` (centres undefined), the survival was 85% (inactive).

With `CCc1cccc(CC)c1NC(=O)CN(C)S(=O)(=O)c1ccc2c(c1)n(C)c(=O)c(=O)n2C`, the survival is 81% (inactive).

Regarding `CCN(CCCNC(=O)CN1N=C(c2ccccc2)CCC1=O)c1ccccc1`, the survival is -6% (active).

Regarding `COc1ccc(CNC(=O)C2CCN(c3nc4ccccc4[nH]3)CC2)cc1OC`, the survival is 47% (inactive).

Turning to `CS(=O)(=O)c1cccc(S(=O)(=O)c2cccc(S(C)(=O)=O)c2)c1`, the survival was 86% (inactive).

On to `CCN(C(=O)CSc1nc2ccccc2n1Cc1cc(C)ccc1C)c1ccccc1`, for which the survival is 72% (inactive).

Consider `CC(=O)c1cccc(NC(=O)c2ccc3c(c2)CCN3S(=O)(=O)c2ccccc2)c1`, for which the survival is 71% (inactive).

Turning to `CCc1ccc(-c2nc(CN3CCCC(C(=O)NCc4ccc(C)cc4)C3)c(C)o2)cc1` (centres undefined), the survival is 88% (inactive).

For the compound `COc1cccc(CC(=O)NCc2ccc3c(c2)CCN3C(C)=O)c1`, the survival is 71% (inactive).

Take `CCOc1ccc(-n2c(SCC(=O)Nc3cc(C)ccc3C)nc3c([nH]c4ccccc43)c2=O)cc1`: the survival was 59% (inactive).

In the case of `CCC(C(=O)OCc1cc(=O)n2nc(CCOC)sc2n1)c1ccccc1` (centres undefined), the survival is 136% (inactive).

`COc1ccccc1N1CCN(S(=O)(=O)c2ccc(-c3ccno3)cc2OC)CC1`: the survival was 82% (inactive).

With `COc1cc(NC(=O)C2CCN(c3nc4ccccc4nc3C(F)(F)F)CC2)cc(OC)c1`, the survival is 78% (inactive).

Consider `COc1cccc(NC(=O)c2c(C)nn(-c3cccc(C)c3)c2-n2cccc2)c1`, for which the survival was 0% (active).

`CCc1ccc2ncc(C(=O)c3ccc(C)c(C)c3)c(N3CCC(C(N)=O)CC3)c2c1`: the survival was 102% (inactive).

Turning to `O=C(Cn1ccc2cc(S(=O)(=O)N3CCCCC3)ccc21)NCCc1ccccc1Cl`, the survival was -6% (active).

As for `CCN(Cc1ccccc1)C(=O)Cn1cc(S(=O)(=O)Cc2cccc(Cl)c2)c2ccccc21`, the survival was 75% (inactive).

`CCOc1ccc(CC(=O)NCCc2csc(-c3ccc(C(F)(F)F)cc3)n2)cc1`: the survival was 90% (inactive).

For the compound `COc1ccc(NC(=O)Cn2c(=O)n(Cc3nc(C)no3)c(=O)c3cc4c(cc32)OCO4)cc1OC`, the survival was 70% (inactive).

`COc1ccccc1N1CCN(C(=O)CN2C(=O)COc3ccc(S(=O)(=O)N4CCC(C)CC4)cc32)CC1`: the survival was 98% (inactive).

Take `COc1ccccc1Cn1cc(C(=O)c2ccc(C)cc2)c(=O)c2cc3c(cc21)OCCO3`: the survival is 83% (inactive).

For `O=C(NCCn1cc(SCc2ccc(C(F)(F)F)cc2)c2ccccc21)c1ccccc1F`, the survival is 35% (inactive).

Take `O=C(CC(c1ccccc1)c1cc(Br)ccc1O)NCC1(c2ccccc2)CCCC1` (centres undefined): the survival is 63% (inactive).

Regarding `C=CCc1ccccc1OCCSc1nc(-c2ccccc2F)nc2cc(=O)[nH]n12`, the survival was 80% (inactive).

As for `CCOc1cccc(C(=O)Nc2ccc(-c3nc4cc(C)cc(C)c4o3)cc2)c1`, the survival was 82% (inactive).

In the case of `COC(=O)c1cccc2c1NC(c1cccnc1)C1CC=CC21` (centres undefined), the survival is 111% (inactive).

For `COc1cccc(N2CCN(C(=O)c3cnc4c(C)cccn4c3=O)CC2)c1`, the survival was 91% (inactive).

Regarding `Cc1ccc(-c2nc(S(=O)(=O)c3ccc(Cl)cc3)c(N3CCCCC3)o2)cc1`, the survival was 5% (active).

With `COc1ccccc1Nc1c2c(nc3ccc(NC(=O)c4cccc(F)c4)cc13)CCCC2`, the survival is 35% (inactive).

For `COCCCNC(=O)c1ccc(Cn2c(=O)c3ccccc3n(CC(=O)Nc3c(C)cccc3C)c2=O)cc1`, the survival was 83% (inactive).

Turning to `CCCCN1CC(c2nc3ccccc3n2CCCCOc2cc(C)ccc2C)CC1=O` (centres undefined), the survival was -6% (active).

`Cc1nn(C(=O)c2cc3sc(Br)cc3[nH]2)c(C)c1C`: the survival is 97% (inactive).

`CCOC(=O)c1cnc2cc(C(F)(F)F)ccc2c1Nc1ccc(F)cc1F`: the survival was -12% (active).

With `Cn1cnc(S(=O)(=O)N2CCCC(C(=O)Nc3ccc(OC(F)(F)F)cc3)C2)c1` (centres undefined), the survival is 19% (inactive).

Turning to `COc1ccc(CCNC(=O)c2ccc3nc(Cc4ccccc4)oc3c2)cc1OC`, the survival is 124% (inactive).

`O=C(CC(c1cccs1)N1Cc2ccccc2C1=O)Nc1ccc(F)cc1` (centres undefined): the survival is 91% (inactive).

On to `COc1ccc(Cn2c(SC)nc3ccccc32)cc1`, for which the survival was 108% (inactive).

Consider `C=Cc1ccc(Cn2c(=O)cc(C)c3c(C)nn(C)c32)cc1`, for which the survival was 0% (active).

As for `CCCN(CCC)S(=O)(=O)c1ccc(C(=O)N2CCn3c4c(c5cc(C)ccc53)CCCC42)cc1` (centres undefined), the survival is 82% (inactive).

On to `Nc1cc(=O)[nH]c2n[nH]c(=S)n12`, for which the survival is 111% (inactive).

`CCCn1c2ccccc2c2cnn(CC(=O)NCc3ccccc3Cl)c(=O)c21`: the survival is 120% (inactive).

Take `Cc1ccc(-n2ncc3c(N(C)Cc4ccccc4)ncnc32)cc1`: the survival is 85% (inactive).

In the case of `O=C(Cn1nc(Cc2cccnc2)c2ccccc2c1=O)N1CCN(c2ccc(F)cc2)CC1`, the survival is 89% (inactive).

As for `CCN(CCCNC(=O)CSc1cc(=O)n(C)c2ccccc12)c1ccccc1`, the survival was 77% (inactive).

As for `CCCCn1c(C2CC(=O)N(c3ccc(OCC)cc3)C2)nc2ccccc21` (centres undefined), the survival was 84% (inactive).

Turning to `Cc1ccc(Nc2c(-c3ccc(C)s3)nc3ccccn23)cc1`, the survival is 31% (inactive).

Turning to `CCOC(=O)c1cnc(NCc2ccc(OC)cc2OC)c2ccccc12`, the survival is 117% (inactive).

Turning to `COc1ccccc1NC(=O)C1=C(C)Nc2c(C(=O)Nc3ccc(C)cc3)cnn2C1c1cccc(OC)c1OC` (centres undefined), the survival was 14% (active).

In the case of `Cc1cccc(-c2noc(CN(C(C)C)S(=O)(=O)c3ccc(Br)cc3)n2)c1`, the survival was 72% (inactive).

For the compound `CCc1nn2c(-c3ccccc3OC)ccnc2c1-c1ccccc1`, the survival was -12% (active).

On to `Cc1cc(C)cc(OC(C)C(=O)Nc2c(C(=O)c3ccccc3)oc3ccccc23)c1` (centres undefined), for which the survival was -1% (active).

With `Cc1ccn2c(Nc3ccccc3C)c(-c3ccccc3)nc2c1`, the survival is -3% (active).

Regarding `CCn1c(=O)c2cc(C(=O)N3CCN(c4cccc(OC)c4)CC3)sc2c2ccccc21`, the survival is 69% (inactive).

Take `CC(=O)c1cccc(NC(=O)Cn2c(SCC(=O)Nc3ccc(F)cc3)nc3ccccc32)c1`: the survival was -3% (active).

With `O=C(NCc1ccccc1Cl)c1ccc(NC(=O)N2CCSc3ccccc32)cc1`, the survival is 67% (inactive).

Regarding `CCc1nc(C)cn1S(=O)(=O)c1ccc(Cl)c(Cl)c1OC`, the survival is 77% (inactive).

For `CC(=O)N1CCCc2cc(S(=O)(=O)N(Cc3ccccc3)C(C)C)ccc21`, the survival is 73% (inactive).

As to `CCOc1ccc(CNC(=O)c2[nH]c3ccccc3c2Sc2ccc(C)cc2)cc1`, the survival was 120% (inactive).

As for `CCn1c(=O)c2sccc2n2c(CCCC(=O)N3CCN(c4ccc(OC)cc4)CC3)nnc12`, the survival is 96% (inactive).
